Test results taken from the supplement of paper PMC13380429.

Legend:
[1] = tested on: Vero E6 infected with SARS-CoV-2; test: morphology score (similarity to uninfected cells); higher = more like uninfected cells; details: 24 h
[2] = tested on: Vero E6 infected with SARS-CoV-2; test: SARS-CoV-2 infection rate relative to infected DMSO; higher = more infection, active = 60 or less; details: 24 h

Row | Structure (SMILES) | morphology score [1] | SARS-CoV-2 infection rate [2]
1 | CC(=O)[C@@]12O[C@](C)(c3ccccc3)O[C@@H]1C[C@H]1[C@@H]3CCC4=CC(=O)CC[C@]4(C)[C@H]3CC[C@@]12C [algestone-acetophenide] (10 µM) | 0.363 | 88.5% (inactive)
2 | CC#CCn1c(N2CCC[C@@H](N)C2)nc2c1c(=O)n(Cc1nc(C)c3ccccc3n1)c(=O)n2C [linagliptin] (10 µM) | -0.0102 | 110% (inactive)
3 | C[C@H](c1ccc(F)cc1CCCC(=O)O)N(c1cc(F)ccc1F)S(=O)(=O)c1ccc(Cl)cc1 (10 µM) | 0.0279 | 112% (inactive)
4 | CCCc1cc(C(N)=S)ccn1 [protionamide] (10 µM) | 0.198 | 98% (inactive)
5 | C#CCN(C)Cc1ccccc1 [pargyline] (10 µM) | 0.0803 | 108% (inactive)
6 | C=CCN1CCc2nc(N)sc2CC1 [talipexole] (10 µM) | -0.1 | 104% (inactive)
7 | O=C1C=Cc2cc(Br)ccc2C1=O [bonaphthone] (10 µM) | -0.0263 | 103% (inactive)
8 | NC[C@H](O)c1ccc(O)c(O)c1 [norepinephrine] (10 µM) | -0.067 | 109% (inactive)
9 | CN(C)CCc1c[nH]c2ccc(C[C@H]3COC(=O)N3)cc12 [zolmitriptan] (10 µM) | 0.127 | 92.5% (inactive)
10 | O=C1NCCN1c1ncc([N+](=O)[O-])s1 [niridazole] (10 µM) | 0.233 | 95% (inactive)
11 | COc1cc2c(cc1F)C(c1ccccc1Cl)=Nc1c(n[nH]c1C)N2 (10 µM) | -0.191 | 104% (inactive)
